Measurements: PubChem BioAssay (Tox21)
Records with an inconclusive call do not appear. The source made the active and inactive calls. The call rests on the fitted dose curve; in most records, active means well fitted cell-killing curve with a large enough effect in the repeat runs; inconclusive means weak or mixed curves, or effect the other way; inactive means no such curve, though single readings can be large or run the other way.

Test: qHTS assay to identify small molecule antagonists of the thyroid receptor (TR) signaling pathway - cell viability counter screen (AID 743064); further: nearly all actives have a fitted effect of over 50% in size
Conditions: GH3.TRE-Luc viability, CellTiter-Fluor, 24 h; series mostly up to 70.3 µM
Excerpt: National Center for Advancing Translational Sciences [NCATS]
NIH Chemical Genomics Center [NCGC]
U.S. Environmental Protection Agency [EPA]
National Institutes of Environmental Health Sciences [NIEHS]
National Toxicology Program [NTP]
U.S. Food and Drug Administration [FDA]
Thyroid receptor (TR), a nuclear hormone receptor, plays an important role in development, proliferation, differentiation, metabolism, brain function, and cardiovascular system. […] To profile the Tox21 10K compound library in TR signaling, a cell-based GH3-TRE-Luc assay (GH3.TRE-Luc cell line, developed by the laboratory of Dr. Albertinka J. Murk, Wageningen University) was used to measure the inhibition of TR. GH3 (rat pituitary tumor) cells stably expressing a TR activity sensor consisting of two TR response elements and a luciferase reporter gene. The cytotoxicity of the Tox21 compound library against the GH3.TRE-Luc cell line was tested in parallel by measuring the cell viability using CellTiter-Fluor assay (Promega, Madison, WI) in the same wells.
Tox21 Assay Protocol Summary:
GH3.TRE-Luc cells were dispensed at 1500 cells/4 uL/well into 1536-well white solid bottom plates using a Multidrop Combi dispenser (Thermo Fisher Scientific Inc., Waltham, MA). After the assay plates were incubated at 37 C for 4 hours, 23 nL of library compound or DMSO controls was transferred to the assay plates by a pintool station (Kalypsys, San Diego, CA), followed by addition of 1 ul of T3 (1 nM, final concentration in the wells) to stimulate TR transactivation. The assay plates were incubated at 37 C for 23.5 h, and then 1 uL of CellTiter-Fluor reagent (Promega, Madision, WI) of measuring cytotoxicity was added to each well using a Bioraptr Flying Reagent Dispenser (FRD) workstation (Beckman Coulter, Indianapolis, IN, USA). The plates were incubated at 37C and 5% CO2 for additional 30 min, and fluorescence intensity was measured by a ViewLux plate reader (PerkinElmer, Shelton, CT).
Potency means the concentration at half of the fitted maximal effect.

Question: With `Cc1cc2c(C(C)C)c(O)c(O)c(C=O)c2c(O)c1-c1c(C)cc2c(C(C)C)c(O)c(O)c(C=O)c2c1O` as the molecule, how does the Potency read?
Answer: 9.44 µM (active)

Question: Which Potency does the source give for `O=C(O)CCCCCCC(=O)O` here?
Answer: inactive

Question: For `NC(=O)C(=O)N/N=C/c1ccc([N+](=O)[O-])o1`, which Potency is on record?
Answer: 26.6 µM (active)

Question: Which Potency does the source give for `c1cc(OCC2CO2)cc(OCC2CO2)c1` (stereo not given) here?
Answer: 19.2 µM (active)

Question: Which Potency does the source give for `CNCC[C@H](Oc1cccc2ccccc12)c1cccs1` here?
Answer: 7.5 µM (active)

Question: Which Potency does the source give for `CCN(CC)CCOc1ccc(C(O)(Cc2ccc(Cl)cc2)c2ccc(C)cc2)cc1` (stereo not given) here?
Answer: 7.5 µM (active)

Question: For `CCC(C)c1cc([N+](=O)[O-])cc([N+](=O)[O-])c1OC(=O)OC(C)C` (stereo not given), which Potency is on record?
Answer: 48.6 µM (active)

Question: Which Potency does the source give for `CCC(C)(C)c1cc(O)c(C(C)(C)CC)cc1O` here?
Answer: inactive

Question: Which Potency does the source give for `C=C[C@](C)(O)CC[C@@H]1[C@@]2(C)CCCC(C)(C)[C@@H]2CC[C@@]1(C)O` here?
Answer: 43.3 µM (active)

Question: With `NC1(c2ccc(-c3nc4ccn5c(=O)[nH]nc5c4cc3-c3ccccc3)cc2)CCC1` as the molecule, how does the Potency read?
Answer: 13.3 µM (active)

Question: Which Potency does the source give for `[O]=[Zr]` here?
Answer: inactive

Question: Which Potency does the source give for `C=CC(=O)OCCOCC(CC)(COCCOC(=O)C=C)COCCOC(=O)C=C` here?
Answer: inactive

Question: For `CCN(CC)CCCN(c1ccccc1)C1Cc2ccccc2C1`, which Potency is on record?
Answer: 2.98 µM (active)

Question: With `O=C1OC(=O)c2cccc3cccc1c23` as the molecule, how does the Potency read?
Answer: inactive

Question: With `C=CCCCCCCC=C` as the molecule, how does the Potency read?
Answer: inactive

Question: With `NCCCC(O)(P(=O)(O)O)P(=O)(O)O` as the molecule, how does the Potency read?
Answer: inactive

Question: For `Cc1c(C(=O)O)cccc1[N+](=O)[O-]`, which Potency is on record?
Answer: inactive

Question: With `O=C(O)c1cccc(Cl)n1` as the molecule, how does the Potency read?
Answer: inactive

Question: For `CCN(CC)CCOC(=O)C1(C2CCCCC2)CCCCC1`, which Potency is on record?
Answer: 26.6 µM (active)

Question: For `CC(NCCC(c1ccccc1)c1ccccc1)c1ccccc1` (stereo not given), which Potency is on record?
Answer: 9.44 µM (active)

Question: With `COc1cc(C(=O)NS(=O)(=O)c2ccccc2C)ccc1Cc1cn(C)c2ccc(NC(=O)OC3CCCC3)cc12` as the molecule, how does the Potency read?
Answer: 29.8 µM (active)

Question: With `Cc1ccc2ccc3cccc4ccc1c2c34` as the molecule, how does the Potency read?
Answer: inactive

Question: With `COc1cccc(CCc2ccccc2OCC(CN(C)C)OC(=O)CCC(=O)O)c1` (stereo not given) as the molecule, how does the Potency read?
Answer: 23.7 µM (active)

Question: With `CCCOc1sc(C(=O)N2CCC(c3cc(CN)ccc3F)CC2)c(C)c1Br` as the molecule, how does the Potency read?
Answer: 6.28 µM (active)

Question: With `Cc1cccc(Br)c1` as the molecule, how does the Potency read?
Answer: inactive

Question: With `CCCCCCCCCCCCN(CCO)CCO` as the molecule, how does the Potency read?
Answer: 17.2 µM (active)

Question: With `O=C1NCN(c2ccccc2)C12CCN(CCCC(c1ccc(F)cc1)c1ccc(F)cc1)CC2` as the molecule, how does the Potency read?
Answer: 3.35 µM (active)

Question: Which Potency does the source give for `CCCCCCC(C)Nc1ccc(Nc2ccccc2)cc1` (stereo not given) here?
Answer: 61.1 µM (active)

Question: For `c1ccc(Nc2cccc3ccccc23)cc1`, which Potency is on record?
Answer: 69.5 µM (active)

Question: Which Potency does the source give for `C/C=C/C=N/NC(=O)c1ccncc1` here?
Answer: inactive

Question: Which Potency does the source give for `CCCCCCCC/C=C\CCCCCCCC(=O)NCc1ccc(O)c(OC)c1` here?
Answer: 6.68 µM (active)

Question: With `Nc1cc(Cl)c([N+](=O)[O-])cc1O` as the molecule, how does the Potency read?
Answer: 60.6 µM (active)

Question: Which Potency does the source give for `CC(CN(C)C)CN1c2ccccc2CCc2ccccc21` (stereo not given) here?
Answer: 4.52 µM (active)

Question: With `COc1cc(C=C2CCC/C(=C\c3ccc(O)c(OC)c3)C2=O)ccc1O` as the molecule, how does the Potency read?
Answer: 7.5 µM (active)

Question: With `CCc1cccc(C)c1` as the molecule, how does the Potency read?
Answer: inactive

Question: Which Potency does the source give for `CC(C)N=C(N)/N=C(\N)Nc1ccc(Cl)cc1` here?
Answer: inactive

Question: With `CCCCOC(=O)C(C)CC` (stereo not given) as the molecule, how does the Potency read?
Answer: inactive

Question: Which Potency does the source give for `Cc1cn[nH]c1` here?
Answer: inactive

Question: With `Oc1c(Br)cc(Br)c2cccnc12` as the molecule, how does the Potency read?
Answer: 26.6 µM (active)

Question: Which Potency does the source give for `O=C1NCCN1CCN1CCC(c2cn(-c3ccc(F)cc3)c3ccc(Cl)cc23)CC1` here?
Answer: 6.68 µM (active)
